Screening results (PubChem)
Hits are enriched below; roughly 21% of the tested compounds scored in any of these assays.
Shiga inhibitor = A qHTS for Small Molecule Inhibitors of Shiga Toxin. Vero cells, Shiga toxin protein synthesis inhibition reporter. inhibition, % at 38.7 µM. 290,000 tested, 9.2% active; in the data active means inhibition mostly above about 28%, no sharp cut-off; inactive means mostly below about 43%; further: 0% is about no effect
Pf growth 48h = Primary qHTS for delayed death inhibitors of the malarial parasite plastid, 48 hour incubation; 310,000 tested, 5.9% active; P. falciparum luciferase growth in erythrocytes, 48 h; AID 504832, 2011; Potency, µM (titrated, usually from 28.7 µM), without a hit: top-dose activity change, negative = inhibition, usual class: inhibitors; further: potency means the concentration at half of the fitted maximal effect; on the % scale 0 is the no-effect control and ±100 the full control effect
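Parasite viability was followed by luminescence of a genomically integrated firefly luciferase. Cultures held 0.1% parasitemia at 2% hematocrit (final), incubated under 5% CO2 at 37 C.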
Pf growth 96h = Primary qHTS for delayed death inhibitors of the malarial parasite plastid, 96 hour incubation; P. falciparum luciferase reporter growth, 96 h; Potency, µM (top dose mostly 28.7 µM), without a hit: at the highest dose activity change, negative = inhibition, actives largely listed as inhibitors; 320,000 tested, 6.9% active; AID 504834, 2011; further: potency means the concentration at half of the fitted maximal effect; on the % scale 0 is the no-effect control and ±100 the full control effect
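96 h incubation, 37 C, 5% CO2, of luciferase-reporter P. falciparum-infected RBCs (2% hematocrit, 0.05% parasitemia final) with test compounds; endpoint luminescence.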
Cycloheximide cs = Cycloheximide Counterscreen for Small Molecule Inhibitors of Shiga Toxin. max response, %. cell reporter, cycloheximide protein synthesis inhibition counterscreen. 300,000 tested, 12% active; in the data active means max response mostly above about 13%, no sharp cut-off; inactive means mostly below about 14%; further: read at 38.3 µM for the half of the compounds with a filed dose; 0% is about no effect
NS1 function inh = qHTS Assay for Inhibitors of Influenza NS1 Protein Function. Potency, µM (top dose mostly 46.1 µM), inactives show at the top dose activity, positive = more growth. 270,000 tested, 0.4% active; calls by dose curve; further: potency means the concentration at half of the fitted maximal effect; actives are rising curves; nearly all actives have a fitted effect of over 50% in size
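Compounds were scored for reversing the slow growth caused by influenza A NS1 in S. cerevisiae, measured by optical density at 600 nm. Assay medium contained 2% galactose at pH 6.0; NS1-free yeast of the same strain were the positive control.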
Numbers without * were called inactive; u = inconclusive; x = not tested or not shown; [ ] = dose if it differs, or a comment. Unless noted, the call rests on the fitted dose curve; in most records, active means well fitted inhibition curve with a large enough effect; inconclusive means small, poorly fitted or top-dose-only effect, or another doubt; inactive means no such curve, though single readings can be large or run the other way.

SMILES | Shiga inhibitor | Pf growth 48h | Pf growth 96h | Cycloheximide cs | NS1 function inh
COc1ccc(NC(=O)Cc2nnc(SCC(=O)c3ccccc3)n2C)cc1 | -7 | 13% | -2% | -5 | 4%
CCOC(=O)C(C)(C)Sc1nc2c(cnn2-c2ccc(Cl)cc2)c(=O)[nH]1 | -15 | x | u | 7 | 9%
Cc1ccc(CNC(=O)c2cc3c(=O)n4ccccc4nc3n(CC3CCCO3)c2=N)cc1 (centres undefined) | -6 | 2.6µM* | u | -4 | -3%
Cc1ccc(S(=O)(=O)N2CCC(=O)N(C(COCc3ccc(C(F)(F)F)cc3)C(C)C)CC2)cc1 (centres undefined) | -7 | u | 10µM* | -3 | 6%
Cc1ccc(NC(=O)c2sccc2-n2cccc2)c(Cl)c1 | 22 | 19% | 176% | 31* | x
COc1ccc(-c2nnc(SCC(=O)c3ccc(C)o3)o2)cc1 | 33 | 28% | 4% | 13* | 2%
C=CCn1c(CCC(=O)Nc2ccc(C)c(Cl)c2)nnc1SCC(=O)Nc1ccccc1C | -4 | u | u | 11 | -9%
CCCCn1nnnc1SCC(=O)Nc1ccc(N(C)C)cc1 | 13 | x | 10% | 2 | 1%
NC(=O)N/N=C/c1cn(-c2ccccc2)nc1-c1cccnc1 | 9 | -2% | 4% | 14 | -7%
COC(=O)CSc1nc2ccccn2c(=O)c1C=O | 46* | 298% | 246% | 18* | x
COc1ccccc1N1CCN(C(=O)C2CCN(S(=O)(=O)c3ccccc3)CC2)CC1 | -11 | u | u | 1 | -8%
COc1cc(C(=O)Nc2ccc(C(=O)O)cc2)ccc1OC(C)=O | -6 | 21% | 2.3µM* | -1 | x
COc1ccc(C(CC(=O)c2ccc(C)cc2)C(C#N)C#N)cc1OC (centres undefined) | 66* | 13µM* | 22% | 29* | -12%
CC1(C)C2CCC(C2)C1(C)NC(=O)CNCc1cccs1 (centres undefined) | 3 | -8% | 2% | 6 | x
CCCCn1cnc2c(cnn2-c2ccc(F)cc2)c1=O | 120* | 58% | -25% | 27* | -1%
Cc1ccc(Nc2cc(=O)oc3ccccc23)c(C)c1 | -2 | u | 0.13µM* | 1 | -71%
CS(=O)(=O)c1ccc(Cl)c(C(=O)O)c1 | -13 | 35% | 3.7µM* | 7 | 1%
O=C(N/N=C\c1ccc(Cl)s1)c1cccs1 | 85 | x | u | 43* | -18%
O=C(C1CC1)N1CCc2cc(Br)cc(S(=O)(=O)NCCCN3CCCCC3)c21 | 23 | -7% | 0% | -6 | 14%
Cn1c(=O)c([N+](=O)[O-])c(NCc2ccccc2)c2ccccc21 | 2 | 0% | 8.3µM* | -1 | 5%
C[N+](C)(C)CC[N+]1(C)Cc2c(Cl)c(Cl)c(Cl)c(Cl)c2C1 | x | -10% | 0.24µM* | x | x
COc1ccccc1C(=O)O/N=C(\N)c1ccc(Cl)cc1 | 90* | 99% | 151% | 52* | -50%
CC1CN(C(=O)c2cccc(S(=O)(=O)Nc3ccccc3Cl)c2)CC(C)O1 (centres undefined) | 16 | -8% | 3% | -4 | 4%
CCOC(=O)c1c(-c2ccco2)csc1NC(=O)COC(=O)c1cnccn1 | x | 24% | u | x | x
Cc1sc2nc3ccc(N4CCCC4)nn3c(=O)c2c1C | 7 | 11% | -7% | 8 | -11%
SMILES | Shiga inhibitor | Pf growth 48h | Pf growth 96h | Cycloheximide cs | NS1 function inh
CCOc1cccc2cc(-c3csc(NC(=O)CCC(=O)N4CCC(C)CC4)n3)c(=O)oc12 | 21 | x | 14% | -1 | 5%
CC(C)(C)c1cc[n+](C2=C([O-])c3ccccc3C(=O)/C2=N\S(=O)(=O)c2cccs2)cc1 | 73* | 1.3µM* | 2.1µM* | 41* | -6%
COc1ccccc1NC(=O)CCc1nc(-c2ccccc2F)no1 | 40 | 22% | -1% | 16* | -6%
Cc1ccc(NC(=O)CSc2ncc3ccccn23)cc1 | 70* | 157% | 161% | 28* | 1%
CN(CCC#N)C(=O)COC(=O)c1cc(Cl)cc(Cl)c1N | -3 | -9% | 30% | -2 | x
Cc1cc(C)cc(NC(=O)c2sc3nc4n(c(=O)c3c2C)CCC4)c1 | 2 | 18% | 11% | 17 | 4%
Cc1ccc(NC(=O)CSc2nnc(-c3ccccn3)n2C)cc1 | -17 | 14% | 10% | 1 | 6%
COc1cnc(-c2ccccn2)nc1Oc1cccc(C(F)(F)F)c1 | -6 | 2.3µM* | 1.7µM* | 13 | -5%
CC(C)(C)c1csc(NC(=O)c2ccc3nccnc3c2)n1 | 80* | -8% | u | 63* | 19%
CCc1nnc(NC(=O)C2(C)COC(c3ccc(OC)cc3)OC2)s1 (centres undefined) | -4 | u | u | 3 | x
Cc1nc(NS(=O)(=O)c2ccc(Cl)s2)c2c3c(sc2n1)CCCC3 | -7 | u | 6% | 1 | -34%
O=C(CSc1nnc(NC(=O)c2ccc(F)cc2F)s1)NC1CCCC1 | 28 | 73% | 72% | 22* | 1%
CCC(=O)N1CCc2cc(Br)cc(S(=O)(=O)N3CCCCC3CC)c21 (centres undefined) | -7 | 1µM* | u | -4 | 9%
C[C@H](NC(=O)c1nc[nH]c1C(=O)NCc1ccc(CNC(=O)OC(C)(C)C)cc1)C(=O)OC(C)(C)C | 9 | u | 1.3µM* | 12 | 0%
Cc1ccc(CCNc2ccccc2)c[n+]1[O-] | 11 | x | x | 15* | 6%
Nc1c(Cl)ncnc1NCc1ccccc1 | -2 | -11% | 0.41µM* | -3 | 6%
COCCN1C(=O)C(CC(=O)Nc2ccc(C(=O)O)cc2)SC1=Nc1ccccc1 (centres undefined) | 10 | 9% | 68% | 1 | 0%
Cc1cc(C)c(NC(=O)Cn2ncc3ccccc32)c(C)c1 | 9 | -4% | 2% | 6 | 10%
Cc1onc(-c2c(Cl)cccc2Cl)c1NC(=O)NN(C)c1ccc([N+](=O)[O-])cn1 | -5 | u | u | -2 | 1%
CN(C)c1ccc(C(C#N)c2ccccc2)nn1 (centres undefined) | 37 | 0% | -4% | 11 | x
COC(=O)c1sccc1NC(=O)CSc1cccc(Cl)c1Cl | 27 | 2% | 9% | 12* | -21%
COc1ccccc1-c1c(C(F)(F)F)oc2cc(OC(=O)c3cccc([N+](=O)[O-])c3C)ccc2c1=O | -12 | 17% | 0% | -8 | -67%
CCN(CC(=O)Nc1ccccc1OC)C(=O)c1ccc(NC(=O)c2cccs2)cc1 | x | 7.4µM* | u | x | x
O=C(NC(=O)N1CCCc2ccccc21)c1ccccc1 | -2 | -14% | u | 8 | x
O=C(Nc1ccc(Cl)cc1)c1cccc(N2C(=O)C3C4CCC(C4)C3C2=O)c1 (centres undefined) | 52* | u | u | 23* | -3%
Cc1c(NC(=O)CCC(=O)N2CCOCC2)c(=O)n(-c2ccccc2)n1C | -4 | 16% | -1% | -3 | 10%
